# Test results taken from paper PMC5700166.
# Substitutions are numbered along the chain they refer to.
# Key:
# Assay in all cases: protein-binding microarray (PBM); PBM: ~300 nM protein, 6 mM HEPES pH 7.8, 80 mM KCl, 0.5 mM EDTA, 0.5 mM EGTA, 6% glycerol, 35 ng/ul poly-dIdC, 1% milk, 1 h, room temperature; Ap Aiptasia and Nv Nematostella (sea anemones) / Co Capsaspora / Aq Amphimedon (sponge) / Dm Drosophila / Hu human; RHD is the Rel homology domain; high values mean tight binding
# Conditions in all cases: dsDNA, one strand shown
# GST-Ap-NF-kB RHD = biological target: T1, GST-Ap-NF-kB RHD (Exaiptasia pallida (Aiptasia), UniProt A0A913YAJ5 2-422)
# T1 sequence: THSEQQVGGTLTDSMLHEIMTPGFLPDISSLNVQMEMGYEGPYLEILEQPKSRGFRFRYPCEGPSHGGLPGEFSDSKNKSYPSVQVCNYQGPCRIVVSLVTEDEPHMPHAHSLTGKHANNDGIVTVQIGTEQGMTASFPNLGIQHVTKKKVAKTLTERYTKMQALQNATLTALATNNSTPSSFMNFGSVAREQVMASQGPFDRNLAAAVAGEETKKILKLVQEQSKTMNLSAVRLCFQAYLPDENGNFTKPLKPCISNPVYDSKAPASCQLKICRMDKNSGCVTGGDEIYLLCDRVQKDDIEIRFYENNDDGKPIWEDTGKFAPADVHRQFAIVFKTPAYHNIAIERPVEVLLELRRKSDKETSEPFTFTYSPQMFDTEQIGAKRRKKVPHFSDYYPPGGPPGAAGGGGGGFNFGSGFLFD
# [1] = biological target: T2, GST-Nv-NF-kB (Cys allele) (Nematostella vectensis, UniProt E5G601 2-411)
# T2 sequence: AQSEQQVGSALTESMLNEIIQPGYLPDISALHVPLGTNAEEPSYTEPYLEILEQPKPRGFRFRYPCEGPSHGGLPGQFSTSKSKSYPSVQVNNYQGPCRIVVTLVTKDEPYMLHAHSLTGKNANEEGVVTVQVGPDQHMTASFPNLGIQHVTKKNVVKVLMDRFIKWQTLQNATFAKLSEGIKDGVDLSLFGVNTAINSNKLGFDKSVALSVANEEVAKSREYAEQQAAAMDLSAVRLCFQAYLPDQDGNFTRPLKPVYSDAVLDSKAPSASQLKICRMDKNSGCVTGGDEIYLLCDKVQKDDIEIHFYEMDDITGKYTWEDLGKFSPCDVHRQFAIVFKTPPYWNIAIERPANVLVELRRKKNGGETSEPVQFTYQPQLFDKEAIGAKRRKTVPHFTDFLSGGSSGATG
# [2] = biological target: T3, GST-Nv-NF-kB (Ser allele) (Nematostella vectensis, UniProt A7UNT2 2-411)
# T3 sequence: T2 sequence with Q21R, C66S, S207N, E215Q, V217A, E225K, A268E, D399E
# GST-Co-NF-kB = biological target: T4, GST-Co-NF-kB (Capsaspora owczarzaki, UniProt F1ARL5 200-546)
# T4 sequence: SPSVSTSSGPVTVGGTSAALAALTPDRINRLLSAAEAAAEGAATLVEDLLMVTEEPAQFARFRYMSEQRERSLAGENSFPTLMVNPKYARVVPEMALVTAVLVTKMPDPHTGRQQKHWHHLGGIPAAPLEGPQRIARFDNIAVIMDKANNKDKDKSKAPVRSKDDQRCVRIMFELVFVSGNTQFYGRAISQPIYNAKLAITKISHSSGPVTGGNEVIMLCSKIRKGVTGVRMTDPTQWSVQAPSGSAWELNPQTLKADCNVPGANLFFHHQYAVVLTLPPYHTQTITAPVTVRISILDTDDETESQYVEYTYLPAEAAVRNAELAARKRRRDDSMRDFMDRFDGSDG
# GST-Dm-Relish = biological target: T5, GST-Dm-Relish (Drosophila melanogaster, UniProt Q94527 99-473)
# T5 sequence: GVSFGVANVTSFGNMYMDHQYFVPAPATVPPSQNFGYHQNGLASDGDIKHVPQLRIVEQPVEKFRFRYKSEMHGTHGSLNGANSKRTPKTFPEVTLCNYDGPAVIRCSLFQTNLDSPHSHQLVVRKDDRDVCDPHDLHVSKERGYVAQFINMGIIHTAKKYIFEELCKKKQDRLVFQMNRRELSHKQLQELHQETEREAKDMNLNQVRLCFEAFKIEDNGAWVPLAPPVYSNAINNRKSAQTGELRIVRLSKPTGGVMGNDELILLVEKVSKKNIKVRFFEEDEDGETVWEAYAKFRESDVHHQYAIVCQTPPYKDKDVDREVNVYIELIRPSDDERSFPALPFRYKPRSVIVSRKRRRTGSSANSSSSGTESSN
# GST-Aq-NF-kB = biological target: T6, GST-Aq-NF-kB (Amphimedon queenslandica, UniProt A9Y5G7 2-389)
# T6 sequence: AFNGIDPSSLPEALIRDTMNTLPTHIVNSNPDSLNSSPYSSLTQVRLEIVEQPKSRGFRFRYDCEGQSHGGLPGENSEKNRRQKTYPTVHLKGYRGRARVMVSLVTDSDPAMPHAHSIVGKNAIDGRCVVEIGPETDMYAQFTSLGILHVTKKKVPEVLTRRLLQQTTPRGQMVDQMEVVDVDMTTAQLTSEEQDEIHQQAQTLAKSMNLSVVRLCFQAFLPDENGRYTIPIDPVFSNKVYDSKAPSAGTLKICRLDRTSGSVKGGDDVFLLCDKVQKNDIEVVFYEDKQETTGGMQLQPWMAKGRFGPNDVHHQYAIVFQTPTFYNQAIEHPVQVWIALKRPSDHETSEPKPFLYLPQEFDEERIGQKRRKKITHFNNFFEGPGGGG
# GST-Hu-p50 = GST-Hu-p50 (Homo sapiens, UniProt P19838 7-356)
# Chain of GST-Hu-p50 (P19838 7-356): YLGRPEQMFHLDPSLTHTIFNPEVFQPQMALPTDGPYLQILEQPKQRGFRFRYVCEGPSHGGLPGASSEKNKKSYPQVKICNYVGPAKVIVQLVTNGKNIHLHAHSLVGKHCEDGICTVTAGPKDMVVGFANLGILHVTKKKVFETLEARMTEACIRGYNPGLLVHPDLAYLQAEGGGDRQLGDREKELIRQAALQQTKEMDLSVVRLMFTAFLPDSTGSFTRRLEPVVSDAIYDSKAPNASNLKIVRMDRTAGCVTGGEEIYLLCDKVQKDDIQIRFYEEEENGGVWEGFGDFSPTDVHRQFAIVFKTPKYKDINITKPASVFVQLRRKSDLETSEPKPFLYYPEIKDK
Sequence,binding signal (GST-Ap-NF-kB RHD),binding signal [1],binding signal [2],binding signal (GST-Co-NF-kB),binding signal (GST-Dm-Relish),binding signal (GST-Aq-NF-kB),binding signal (GST-Hu-p50)
CCGATTAACATCAAACAATCCCCTGATGTTAATCGGGTCTTGATTCGCTTGACGCTGCTG,7.46 z-score,7.94 z-score,9.07 z-score,3.49 z-score,5.32 z-score,6.2 z-score,6.29 z-score
CCGATTAACATCACCTTTCCCCCTGATGTTAATCGGGTCTTGATTCGCTTGACGCTGCTG,6.53 z-score,6.31 z-score,7.29 z-score,9.42 z-score,2.89 z-score,4.77 z-score,5.65 z-score
CCGATTAACATCACTGGATTCCCTGATGTTAATCGGGTCTTGATTCGCTTGACGCTGCTG,3.07 z-score,2.76 z-score,3.56 z-score,2.61 z-score,4.48 z-score,2.82 z-score,1.36 z-score
CCGATTAACATCAGGGAAATCAATGATGTTAATCGGGTCTTGATTCGCTTGACGCTGCTG,2.16 z-score,3.6 z-score,4.65 z-score,3.49 z-score,1.09 z-score,2.67 z-score,2.57 z-score
CCGATTAACATCAAAACATTCCCTGATGTTAATCGGGTCTTGATTCGCTTGACGCTGCTG,3.1 z-score,5.46 z-score,4.94 z-score,4.18 z-score,3.87 z-score,6.04 z-score,3.88 z-score
CCGATTAACATCAGATATCCCCCTGATGTTAATCGGGTCTTGATTCGCTTGACGCTGCTG,7.25 z-score,6.62 z-score,7.52 z-score,6.39 z-score,5.78 z-score,5.89 z-score,5.59 z-score
CCGATTAACATCAGGGGGAAACCTGATGTTAATCGGGTCTTGATTCGCTTGACGCTGCTG,8.24 z-score,8.06 z-score,9.71 z-score,9.35 z-score,7.54 z-score,7.94 z-score,7.23 z-score
CCGATTAACATCAAAGTCCCCCCTGATGTTAATCGGGTCTTGATTCGCTTGACGCTGCTG,7.56 z-score,6.37 z-score,5.95 z-score,9.05 z-score,7.85 z-score,6.3 z-score,5.64 z-score
CCGATTAACATCACCTTTTTCCCTGATGTTAATCGGGTCTTGATTCGCTTGACGCTGCTG,3.29 z-score,4.53 z-score,6.24 z-score,5.31 z-score,1.92 z-score,3.4 z-score,4.16 z-score
CCGATTAACATCACATATTCCCCTGATGTTAATCGGGTCTTGATTCGCTTGACGCTGCTG,7.49 z-score,8.81 z-score,9.04 z-score,7.39 z-score,4.55 z-score,6.7 z-score,5.69 z-score
CCGATTAACATCAGGGGATCACCTGATGTTAATCGGGTCTTGATTCGCTTGACGCTGCTG,7.26 z-score,5.39 z-score,6.05 z-score,2.95 z-score,9.04 z-score,6.68 z-score,4.71 z-score
CCGATTAACATCAGGGAATCTTATGATGTTAATCGGGTCTTGATTCGCTTGACGCTGCTG,3.7 z-score,4.66 z-score,4.86 z-score,3.74 z-score,2.95 z-score,5.5 z-score,4.29 z-score
